Measured values from PubChem BioAssay (Tox21).
Values without a mark were called inactive. Inconclusive results are not listed. Where a call stands in place of a potency, no number is given. Active and inactive are the calls of the source. The call rests on the fitted dose curve.

Experiments:
[1] = target: Acetylcholinesterase (Homo sapiens) (UniProt P22303); test: Acetylcholinesterase (AChE) small molecule antagonists: colormetric cell-based qHTS assay (AID 1347395); further: nearly all actives have a fitted effect of over 30% in size; further: potency means the concentration at half of the fitted maximal effect
Summary of the method: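 AChE inhibition read colorimetrically via DTNB–thiocholine in SH-SY5Y cells. Compound 30 min, substrate 90 min, both 37 C.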

[2] = target: Acetylcholinesterase (Homo sapiens) (UniProt P22303); test: Acetylcholinesterase (AChE) small molecule antagonists: enzyme-based qHTS assay (AID 1347397); conditions: Potency: AChE enzyme activity inhibition; outcome: AChE enzyme activity inhibition; further: nearly all actives have a fitted effect of over 55% in size; further: potency means the concentration at half of the fitted maximal effect
Summary of the method: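 Recombinant human AChE (50 mU/mL) preincubated with compound 30 min at room temperature; acetylthiocholine plus DTNB then added, and thiocholine formation read colorimetrically after 10 min at room temperature. DMSO served as vehicle control.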

[3] = target: Acetylcholinesterase (Homo sapiens) (UniProt P22303); test: Acetylcholinesterase (AChE) small molecule antagonists: fluorescence cell-based qHTS assay (AID 1347398); conditions: Potency: AChE activity; outcome: AChE activity; further: nearly all actives have a fitted effect of over 50% in size; further: potency means the concentration at half of the fitted maximal effect
Summary of the method: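 SH-SY5Y cells (2000/well), attached overnight, incubated with compound 30 min at 37 C. Acetylthiocholine plus Thiolite Green then added for 40 min at room temperature. Thiocholine fluorescence (Ex/Em 490/520 nm) reports cellular AChE activity.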

[4] = target: Acetylcholinesterase (Homo sapiens) (UniProt P22303); test: Acetylcholinesterase (AChE) small molecule antagonists: enzyme-based qHTS assay with human liver microsomes (AID 1347399); conditions: Potency: qHTS inhibition; outcome: qHTS inhibition; further: nearly all actives have a fitted effect of over 60% in size
Summary of the method: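 Recombinant human AChE (50 mU/mL in the enzyme mix) and human liver microsomes (0.25 mg/mL final) were preincubated with compound and NADPH (0.25 mg/mL final) for 30 min at 37 C. Acetylthiocholine/DTNB was then added; thiocholine was read colorimetrically after 10 min at room temperature.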

Sequence of Acetylcholinesterase (Homo sapiens) (P22303 whole entry, looked up): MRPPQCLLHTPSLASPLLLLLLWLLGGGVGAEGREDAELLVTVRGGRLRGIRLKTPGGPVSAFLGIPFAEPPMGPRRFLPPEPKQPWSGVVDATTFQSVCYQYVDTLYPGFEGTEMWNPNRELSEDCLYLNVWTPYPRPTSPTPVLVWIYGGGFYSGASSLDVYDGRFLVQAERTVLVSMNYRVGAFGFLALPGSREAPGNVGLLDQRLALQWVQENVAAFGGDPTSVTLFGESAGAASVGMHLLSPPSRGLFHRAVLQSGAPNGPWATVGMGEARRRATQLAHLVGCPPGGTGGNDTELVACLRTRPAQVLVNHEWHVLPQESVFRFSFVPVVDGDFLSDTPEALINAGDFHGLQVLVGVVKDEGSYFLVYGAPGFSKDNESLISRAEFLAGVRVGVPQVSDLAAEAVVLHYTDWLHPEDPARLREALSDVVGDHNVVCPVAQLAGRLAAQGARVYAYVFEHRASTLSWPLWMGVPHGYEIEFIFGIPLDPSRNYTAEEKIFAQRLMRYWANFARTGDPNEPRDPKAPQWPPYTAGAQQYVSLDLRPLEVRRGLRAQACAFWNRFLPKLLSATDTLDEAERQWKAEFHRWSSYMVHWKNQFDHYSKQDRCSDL

Row | SMILES | Potency [1] | Potency [2] | Potency [3] | Potency [4] | activity, negative = inhibition [1] | activity change, negative = inhibition [2] | activity change, negative = inhibition [3] | activity change, negative = inhibition [4]
1 | CN(CC1(C)CCCO1)S(=O)(=O)c1ccc(Cl)c(S(N)(=O)=O)c1 (stereo not given) | inactive | inactive | inactive | inactive | – | – | – | –
2 | CCCCCCCCC(=O)Cl | inactive | inactive | inactive | inactive | – | – | – | –
3 | CC(C)Cn1cnc2c(N)nc3ccccc3c21 | – | – | – | – | -1.3% [at 23.6 µM] | -0.415% [at 23.6 µM] | -8.86% [at 23.8 µM] | 1.68% [at 23.6 µM]
4 | CC1(C)C(=O)N(CO)C(=O)N1CO | inactive | inactive | inactive | inactive | – | – | – | –
5 | CCOC(=O)c1nc(C(Cl)(Cl)Cl)n(-c2ccc(Cl)cc2Cl)n1 | inactive | inactive | inactive | inactive | – | – | – | –
6 | COC(=O)C1=C(C)NC(COC(N)=O)=C(C(=O)OC(C)C)C1c1cccc(Cl)c1Cl (stereo not given) | inactive | inactive | inactive | inactive | – | – | – | –
7 | NC[C@H]1O[C@H](O[C@H]2[C@H](O)[C@@H](O[C@H]3O[C@H](CO)[C@@H](O)[C@H](N)[C@H]3O)[C@H](N)C[C@@H]2N)[C@H](O)[C@@H](O)[C@@H]1O | – | – | – | – | -1.99% [at 10.5 µM] | 0.413% [at 10.5 µM] | 2.3% [at 10.5 µM] | -5.67% [at 10.5 µM]
8 | CC(O)C(C)O (stereo not given) | inactive | inactive | inactive | inactive | – | – | – | –
9 | Nc1ccc(F)cc1 | inactive | inactive | inactive | inactive | – | – | – | –
10 | CCCCCCCCCC(C)C=O (stereo not given) | inactive | inactive | inactive | inactive | – | – | – | –
11 | CN1CCC(=C2c3ccccc3Sc3ccccc32)CC1 | inactive | inactive | inactive | inactive | – | – | – | –
12 | C=CCCCCCCCCCCCC | inactive | inactive | inactive | inactive | – | – | – | –
13 | CCCCCCOC(=O)CCCCC(=O)OCCCCCC | inactive | inactive | inactive | inactive | – | – | – | –
14 | Cc1nc(C)c(C)nc1C | inactive | inactive | inactive | inactive | – | – | – | –
15 | CN(C)CCc1c[nH]c2ccc(CS(=O)(=O)N3CCCC3)cc12 | inactive | inactive | inactive | inactive | – | – | – | –
16 | C[Si](Cl)(c1ccccc1)c1ccccc1 | inactive | inactive | inactive | inactive | – | – | – | –
17 | C=C(C)CCCC | inactive | inactive | inactive | inactive | – | – | – | –
18 | Cc1cccc(Br)c1 | inactive | inactive | inactive | inactive | – | – | – | –
19 | O=C1c2ccccc2C(=O)c2c(Cl)cccc21 | inactive | inactive | inactive | inactive | – | – | – | –
20 | Cc1ccc2c(c1[N+](=O)[O-])C(=O)c1ccccc1C2=O | 781 nM (active) | 1.39 µM (active) | 392 nM (active) | inactive | – | – | – | –

Row | SMILES | Potency [1] | Potency [2] | Potency [3] | Potency [4] | activity, negative = inhibition [1] | activity change, negative = inhibition [2] | activity change, negative = inhibition [3] | activity change, negative = inhibition [4]
21 | ON(Cc1ccccc1)Cc1ccccc1 | inactive | inactive | inactive | inactive | – | – | – | –
22 | C=CC(=O)OCCOCC(CC)(COCCOC(=O)C=C)COCCOC(=O)C=C | inactive | inactive | inactive | inactive | – | – | – | –
23 | C1C2OC2C2C1C1CC2C2OC12 (stereo not given) | inactive | inactive | inactive | inactive | – | – | – | –
24 | CCCCCCCCCCCCCCCC | inactive | inactive | inactive | inactive | – | – | – | –
25 | C=C(C)C(=O)NCCCN(C)C | inactive | inactive | inactive | inactive | – | – | – | –
26 | CCSCC | inactive | inactive | inactive | inactive | – | – | – | –
27 | COc1ccc(-c2cc(=S)ss2)cc1 | inactive | inactive | inactive | inactive | – | – | – | –
28 | CC(C)COC(=O)COc1ccc(Cl)cc1Cl | inactive | inactive | inactive | inactive | – | – | – | –
29 | CCCCC(CC)(CO)CO | inactive | inactive | inactive | inactive | – | – | – | –
30 | COc1ccc2c(c1)C(=O)N(CCc1ccc(S(=O)(=O)NC(=O)NC3CCCCC3)cc1)C(=O)C2(C)C | inactive | inactive | inactive | inactive | – | – | – | –
31 | O=C1CCC(=O)N1 | inactive | inactive | inactive | inactive | – | – | – | –
32 | CC(Cc1ccccc1)(NC(=O)CN)c1ccccc1 (stereo not given) | inactive | inactive | inactive | inactive | – | – | – | –
33 | Nc1cccc2c(N)cccc12 | inactive | inactive | inactive | inactive | – | – | – | –
34 | O=C(O)COc1ccc2ccccc2c1 | inactive | inactive | inactive | inactive | – | – | – | –
35 | NC(=O)CCCCC(N)=O | inactive | inactive | inactive | inactive | – | – | – | –
36 | CC/C=C\CC/C=C/CO | inactive | inactive | inactive | inactive | – | – | – | –
37 | N#CCc1cccc(C(F)(F)F)c1 | inactive | inactive | inactive | inactive | – | – | – | –
38 | O=C(O)/C=C(\CC(=O)O)C(=O)O | inactive | inactive | inactive | inactive | – | – | – | –
39 | CC(=O)c1ccc2c(c1)Cc1ccccc1-2 | inactive | inactive | inactive | inactive | – | – | – | –
40 | CC(=C(CCOC(=O)C(C)C)SSC(CCOC(=O)C(C)C)=C(C)N(C=O)Cc1cnc(C)nc1N)N(C=O)Cc1cnc(C)nc1N | inactive | inactive | inactive | inactive | – | – | – | –
